Assay [1] can be described thus: Primary qHTS for inhibitors of nuclear receptor binding SET domain protein 2 (NSD2) in an RCH-ACV wild type WT cells (2C) (AID 1645877). Note: nearly all actives have a fitted effect of over 70% in size. Note: potency is the fitted concentration of half-maximal effect. Background: Quantitative high-throughput screening tests each substance at several concentrations.
Assay [2] deals with Metallo-beta-lactamase type 2 (Klebsiella pneumoniae) (UniProt C7C422). Description: qHTS to identify inhibitors of the New Delhi Metallo-beta-lactamase (NDM): assay validation screen against the NCATS LOPAC Collection (AID 1794843).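 Note: nitrocefin turnover by NDM-1 measured as 485 nm absorbance at plateau; % is set by controls: 0 for no effect and ±100 for the full control effect.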 The method, boiled down: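 NDM-1 at 2 nM final in 50 mM HEPES pH 7.0 with 1 uM ZnSO4 and 0.01% Tween20 was preincubated with library compounds in DMSO. Nitrocefin (50 uM stock) was then added, and absorbance at 485 nm was read at the kinetic plateau.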
Metallo-beta-lactamase type 2 (Klebsiella pneumoniae), sequence (C7C422 whole entry, looked up): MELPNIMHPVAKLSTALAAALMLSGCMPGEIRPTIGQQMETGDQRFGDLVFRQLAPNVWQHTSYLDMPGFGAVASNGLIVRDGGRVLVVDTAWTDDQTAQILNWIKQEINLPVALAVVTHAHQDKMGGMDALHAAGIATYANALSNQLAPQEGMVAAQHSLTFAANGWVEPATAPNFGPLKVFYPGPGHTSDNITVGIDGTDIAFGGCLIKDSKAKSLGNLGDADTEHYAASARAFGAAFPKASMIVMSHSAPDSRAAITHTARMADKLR

Assay [3] has as its target Glutathione peroxidase 1 (Homo sapiens) (UniProt P07203). Kind of assay: Primary qHTS Assay for Inhibitors of Recombinant Selenoprotein Glutathione Peroxidase 1 (GPX1) (AID 1845191). For activity, negative = inhibition: % is set by controls: 0 for no effect and ±100 for the full control effect. Note: nearly all actives have a fitted effect of over 65% in size. The method, boiled down:
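Recombinant GPX1 (10 nM final) was preincubated with compound for 30 min at room temperature, then reacted with 1 mM GSH, 0.5 mM CHP, 0.5 mM NADPH and 100 nM glutathione reductase; NADPH fluorescence (340/450 nm) was read at 0 and 15 min.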

Assay [4] can be described thus: qHTS profiling for inhibitors of Plasmodium falciparum proliferation (AID 504749).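 For activity, negative = inhibition: 0% = DMSO vehicle and full inhibition = artemisinin control.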 Note: nearly all actives have a fitted effect of over 60% in size. Note: potency is the fitted concentration of half-maximal effect. The settings on record: P. falciparum in erythrocytes, SYBR Green DNA, 72 h. The method, boiled down:
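Parasite proliferation within erythrocytes, 72 h exposure. Endpoint: SYBR Green I fluorescence after overnight lysis at room temperature. Controls: 0.29 uM artemisinin, DMSO.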

The target in assay [5] is Phospholipid hydroperoxide glutathione peroxidase GPX4 (Homo sapiens) (UniProt P36969). Description: Primary qHTS Assay for Inhibitors of Recombinant Selenoprotein Glutathione Peroxidase 4 (GPX4) (AID 1845192). For activity change, negative = inhibition: % is set by controls: 0 for no effect and ±100 for the full control effect. Note: nearly all actives have a fitted effect of over 65% in size. The settings on record: outcome: dose series up to 50 µM unless noted. A digest of the protocol: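 GR-coupled readout: 100 nM GR, 1 mM GSH, 0.5 mM NADPH; NADPH fluorescence (ex 340/em 450 nm) read at t=0 and after 15 min RT. GPX4 200 nM, preincubated 30 min with compound; substrate 0.5 mM CHP.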
Phospholipid hydroperoxide glutathione peroxidase GPX4 (Homo sapiens), sequence (P36969 whole entry, looked up): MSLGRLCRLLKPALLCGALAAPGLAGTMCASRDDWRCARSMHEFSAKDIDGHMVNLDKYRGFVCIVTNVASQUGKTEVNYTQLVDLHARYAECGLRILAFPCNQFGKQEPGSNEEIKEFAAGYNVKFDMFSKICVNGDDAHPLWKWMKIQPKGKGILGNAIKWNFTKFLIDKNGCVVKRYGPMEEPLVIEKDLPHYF

The target of assay [6] is Catechol O-methyltransferase (Homo sapiens) (UniProt P21964). Kind of assay: Confirmatory Screen for Target Class Profiling of Small Molecule Inhibitors of Methyltransferases (AID 1745852). To be noted: MTase-Glo luminescence, SAH detection, recombinant enzyme; measured here: COMT max response; stronger effect = lower value.
Catechol O-methyltransferase (Homo sapiens), sequence (P21964 whole entry, looked up): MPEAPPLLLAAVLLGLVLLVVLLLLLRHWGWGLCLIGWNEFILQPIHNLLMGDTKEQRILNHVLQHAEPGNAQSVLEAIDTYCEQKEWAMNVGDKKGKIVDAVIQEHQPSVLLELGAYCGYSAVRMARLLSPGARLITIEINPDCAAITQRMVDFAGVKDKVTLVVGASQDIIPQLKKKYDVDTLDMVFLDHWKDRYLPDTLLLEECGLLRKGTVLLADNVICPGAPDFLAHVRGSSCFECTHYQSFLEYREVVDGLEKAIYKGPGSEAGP
For assay [7], the target named is Guanidinoacetate N-methyltransferase (Homo sapiens) (UniProt Q14353). The description is as above. To be noted: MTase-Glo luminescence, SAH detection, recombinant enzyme; at 57.3 µM (top of the series).
The target of assay [8] is Nicotinamide N-methyltransferase (Homo sapiens) (UniProt P40261). The assay is described as above. The settings on record: MTase-Glo luminescence, SAH detection, recombinant enzyme; measured here: NNMT max response; stronger effect = lower value.
Nicotinamide N-methyltransferase (Homo sapiens), sequence (P40261 whole entry, looked up): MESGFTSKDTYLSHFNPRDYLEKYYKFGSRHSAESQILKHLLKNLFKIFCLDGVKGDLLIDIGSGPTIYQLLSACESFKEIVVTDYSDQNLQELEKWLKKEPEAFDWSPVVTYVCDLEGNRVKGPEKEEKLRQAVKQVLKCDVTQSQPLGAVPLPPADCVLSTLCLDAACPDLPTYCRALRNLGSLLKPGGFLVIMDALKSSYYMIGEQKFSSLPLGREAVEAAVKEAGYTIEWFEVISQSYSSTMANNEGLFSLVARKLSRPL
For assay [9], the target named is Phenylethanolamine N-methyltransferase (Homo sapiens) (UniProt P11086). Described as above. To be noted: MTase-Glo luminescence, SAH detection, recombinant enzyme; measured here: PNMT max response; stronger effect = lower value.
Phenylethanolamine N-methyltransferase (Homo sapiens), sequence (P11086 whole entry, looked up): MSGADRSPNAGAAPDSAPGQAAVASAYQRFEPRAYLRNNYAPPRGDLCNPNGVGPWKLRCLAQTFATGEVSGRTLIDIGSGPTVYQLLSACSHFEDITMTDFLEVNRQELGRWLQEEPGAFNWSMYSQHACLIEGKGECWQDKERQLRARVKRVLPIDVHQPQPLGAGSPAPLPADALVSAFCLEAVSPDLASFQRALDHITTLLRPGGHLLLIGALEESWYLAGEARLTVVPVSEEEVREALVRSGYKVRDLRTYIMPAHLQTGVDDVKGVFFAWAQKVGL
Assay [10] can be described thus: NCATS anti-infectives library activity on HEK293 viability as a counter-qHTS vs the C. elegans viability qHTS (AID 1745854). Note: % is set by controls: 0 for no effect and ±100 for the full control effect. A digest of the protocol: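 Compounds were acoustically plated (several concentrations, 1:5, final up to 41.7 uM), then 1500 HEK293 cells added per well and incubated 24 hr at 37C, 5% CO2. CellTiter-Glo was added and luminescence read after 10 min.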

Assay [11] has as its target Luciferin 4-monooxygenase (Photinus pyralis) (UniProt P08659). Description: Primary firefly luciferase (FLuc) qHTS assay for identification of artifact compounds. (AID 1845220).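 Note: plate controls were DMSO vehicle for no effect and no enzyme for full effect; nearly all actives have a fitted effect of over 60% in size.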 A digest of the protocol:
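qHTS, 15 min compound preincubation with substrate (10 uM luciferin, 10 uM ATP) at RT, then 10 nM FLuc; 5 min; luminescence; % inhibition vs no-enzyme/DMSO controls, 4-parameter Hill fit.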

A short description of assay [12]: Primary fluorescence-based thiol-reactive (MSTI) qHTS assay for identification of artifact compounds. (AID 1845221).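 Note: thiol-reactive compounds lower the probe fluorescence signal; nearly all actives have a fitted effect of over 65% in size.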 The method, boiled down:
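In PBS pH 7.4 with 2% DMSO, each compound met 4 uM MSTI for one hour at ambient temperature, shielded from light, before fluorescence detection.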

The test system of assay [13] is Nanoluciferase (engineered Oplophorus gracilirostris luciferase). Kind of assay: Primary Nanoluciferase (NLuc) qHTS assay for identification of artifact compounds. (AID 1845222).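 Note: 0% = DMSO and -100% = no enzyme.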 The method, boiled down:
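Luminescence read-out of secreted NLuc in S16 cell conditioned medium (1:55); compounds tested with 15 min RT preincubation, then Nano-Glo substrate 1:100, 5 min. % inhibition vs no-enzyme and DMSO controls, 4-parameter Hill fit.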

Assay [14] in a line: Primary redox qHTS assay for identification of artifact compounds. (AID 1845223).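 Note: 0% = DMSO and 100% = reference compound.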 The method, boiled down:
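Amplex Red (25 uM) and HRP (250 mU/mL) in HBSS, with compounds for 15 min, then 250 uM DTT for 30 min, room temperature, dark. Fluorescence 525/598 nm read; normalized to DMSO and 10 uM DA3003; Hill fit.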

Setting [15] is: at 28.7 µM (top of the series), parasite line A.
Where [16] appears, read: at 28.7 µM (top of the series), parasite line B.
The mark [17] stands for this setting: at 12.8 µM (top of the series), parasite line A.
Where [18] appears, read: at 12.8 µM (top of the series), parasite line B.

Results filed as inconclusive are left out. Active and inactive are the calls of the source. Calls come from the whole dose curve; as a rule, active = well fitted curve in the direction sought with a large enough effect; inconclusive = small, poorly fitted or top-dose-only effect, or another doubt; inactive = no such curve, though single readings can be large; an effect the other way counts as inactive or inconclusive.

Glutathione peroxidase 1 (Homo sapiens), sequence (P07203 whole entry, looked up): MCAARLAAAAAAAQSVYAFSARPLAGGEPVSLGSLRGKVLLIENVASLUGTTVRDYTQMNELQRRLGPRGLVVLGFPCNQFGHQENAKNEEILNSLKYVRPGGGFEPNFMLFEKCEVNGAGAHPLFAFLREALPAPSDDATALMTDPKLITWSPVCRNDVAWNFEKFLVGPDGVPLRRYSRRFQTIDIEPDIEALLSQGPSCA

For `CN=C(NC#N)NCCSCc1nc[nH]c1C`, the Potency result in assay [1], in assay [2] and in [3] was “inactive” throughout. Further, the activity, negative = inhibition was -4.42% (inactive) in [4] (setting [15]) and -7.15% (inactive) in assay [4] (setting [16]).
`CC(C)(C)c1ccc(C(=O)CCCN2CCC(OC(c3ccccc3)c3ccccc3)CC2)cc1`: the Potency in [1] is 9.44 µM (active); in [4] (parasite line A) it was 10 µM (active). Moreover, the Potency entry in [2] was “inactive”. In addition, the outcome in assay [5] was “inactive”.
On to `CCCC(C(=O)OCCN(CC)CC)(c1ccccc1)c1ccccc1`, for which the Potency in [1] is 11.9 µM (active). Moreover, in [2], the Potency result was “inactive”. Further, in assay [5], the outcome is “inactive”.
With `CCCN(CCC)C(=O)C(CCC(=O)O)NC(=O)c1ccccc1` (centres undefined), the Potency result in assay [1] and in [2] was “inactive” throughout. In assay [5], the outcome was “inactive”.
For the molecule `CN/C(=C\[N+](=O)[O-])NCCSCc1ccc(CN(C)C)o1`, the Potency result in [1] and in assay [2] was “inactive” in each case. The outcome in assay [5] was “inactive”.
Consider `O=C(O)CP(=O)(O)O`, for which the Potency entry in assay [1] and in assay [3] was “inactive” throughout. The outcome in [5] is “inactive”. In addition, the activity, negative = inhibition is 3.45% (inactive) in [4] (setting [15]) and -17.2% (inactive) in assay [4] (setting [16]).
Take `O=C1CC2(CCCC2)CC(=O)N1CCCCN1CCN(c2ncccn2)CC1`: the Potency result in assay [1], in [2] and in assay [3] was “inactive” each time. Besides, the figures for the activity, negative = inhibition in [4] (setting [15]) and in assay [4] (setting [16]) were 11.6% (inactive) and 9.29% (inactive), respectively.
For `CCN(Cc1ccncc1)C(=O)C(CO)c1ccccc1` (centres undefined), the Potency entry in assay [1], in assay [2] and in assay [3] was “inactive” throughout. Also, the activity, negative = inhibition in assay [4] (setting [15]) is 3.05% (inactive); in [4] (setting [16]), -7.78% (inactive).
For the molecule `NC(=O)c1ncn([C@@H]2O[C@H](CO)[C@@H](O)[C@H]2O)c1O`, the Potency result in assay [1], in [2] and in [3] was “inactive” throughout. Also, the activity, negative = inhibition in assay [4] (setting [15]) was 9.25% (inactive); in assay [4] (setting [16]), 1.87% (inactive).
On to `O=C(O)CCCCCCCC(=O)O`, for which the Potency result in assay [1], in assay [2] and in assay [3] was “inactive” each time. Besides, the activity, negative = inhibition in assay [4] (setting [15]) is 9.73% (inactive); in assay [4] (setting [16]), 11.2% (inactive).
With `CC(N=C(NC#N)Nc1ccncc1)C(C)(C)C` (centres undefined), the Potency result in assay [1] and in [2] was “inactive” throughout. Further, the outcome in assay [5] was “inactive”. For the same molecule, the activity, negative = inhibition in assay [4] (setting [15]) is -3.66% (inactive); in [4] (setting [16]), -7.16% (inactive).
`NC(=Nc1ccccc1)Nc1ccccc1`: the Potency entry in [1] and in assay [3] was “inactive” each time. Besides, in assay [5], the outcome was “inactive”. Also, the activity, negative = inhibition in assay [4] (setting [15]) was -14.1% (inactive); in assay [4] (setting [16]), -13.7% (inactive).
For the molecule `CCc1c(C)[nH]c2c1C(=O)C(CN1CCOCC1)CC2` (centres undefined), the activity was 6.21% in [6], -7.58% in assay [8] and 4.21% in [9]. Further, the activity change, negative = inhibition in assay [7] was -2.7%. Also, the Potency result in assay [2] and in [3] was “inactive” in each case.
`COc1ccc(CN(CCN(C)C)c2ccccn2)cc1`: the Potency result in assay [1] and in assay [2] was “inactive” throughout. Moreover, in [5], the outcome is “inactive”. Further, the activity, negative = inhibition was -7.89% (inactive) in assay [4] (setting [15]) and -2.95% (inactive) in assay [4] (setting [16]).
`CNCCCN1c2ccccc2CCc2ccccc21`: the outcome in assay [10] was “inactive”.
`OCCN1CCN(CCCN2c3ccccc3C=Cc3ccccc32)CC1`: the outcome in assay [10] was “inactive”.
Consider `CCCN1C[C@H](CSC)C[C@@H]2c3cccc4[nH]cc(c34)C[C@H]21`, for which the outcome in [11], in [12], in [13] and in assay [14] was “inactive” each time.
For `CN1CCN(C2=Nc3ccccc3Oc3ccc(Cl)cc32)CC1`, the activity, negative = inhibition in [4] (setting [17]) was 4.87% (inactive); in [4] (setting [18]) it was -8.95% (inactive).
The like results for `CN(C)CCCN1c2ccccc2Sc2ccccc21` were, in that order, 8.14% (inactive) and 20.7% (inactive).

The record behind these values is PubChem BioAssay (NCATS).
